# About 8,600 (12%) of roughly 69,000 compounds showed an effect of 50% or more. This excerpt belongs to a sample that is enriched for strong results.
# System: Plasmodium berghei
# Experiment: Screen against P. berghei liver stage (PbLuc), transformed with Luciferase, at 10uM
# Format: functional, HepG2
# Details: tested at 10 uM
row,SMILES,INHIBITION [%]
1,O=C(CCn1ncc2c(Cl)cccc21)NCCCO,49.9
2,O=c1cc(N2CCNCC2)cnn1Cc1noc(C2CCCC2)n1,78.6
3,CCN(CC1COc2ccccc2O1)C(=O)C1=NN(C)C(=O)CC1 (stereo unspecified),50.8
4,CNC(=O)c1cc2c(nc1NCC1CC1)CCN(c1ccncn1)CC2,32.4
5,CN1C[C@@H](N)C[C@H]1C(=O)N1CCC(Cc2ccc(F)cc2)CC1,58.1
6,CCc1ccccc1OCCN(C)C(=O)CN1CCCC1,59.1
7,c1ccc(O[C@@H]2CC[C@H]3[C@H]2OCCN3CC2CCOCC2)nc1,56.1
8,Cc1nnc2n1CCN(C(=O)c1ccnc(N(C)C)c1)C2,21.6
9,CCOCC1CN(Cc2ccccn2)Cc2nn(CC3CC3)cc21 (stereo unspecified),-2.17
10,CC(C)Oc1ccc(C(=O)N2CCCSCC2CN(C)C)cc1 (stereo unspecified),36.6
11,CCC(=O)N1CCN(C(=O)Cn2cccn2)CC1,27.45
12,CC(c1nc(-c2ccccc2)no1)N1CC(n2cccn2)C1 (stereo unspecified),-66.5
13,Cc1nc(C)n(CC2CN(CCCOc3ccc(F)cc3)CCO2)n1 (stereo unspecified),25.6
14,COCCC(=O)N1CCC2(CN(Cc3cccc(F)c3)C2)C1,4.27
15,Cc1c(Cl)cc(C(=O)N(CCO)Cc2nccn2C)cc1Cl,-8.47
16,CC(=O)Nc1nc(C2CCN(C(=O)c3cccnc3)CC2)cs1,60.8
17,c1cnn(C2CN(Cc3nc(-c4ccsc4)no3)C2)c1,17
18,Cc1ccc(N2CCC3(CCN(C(=O)C4CCOC4)CC3)CC2)nn1 (stereo unspecified),-45.8
19,CCCNS(=O)(=O)c1cc2c3c(c1)c(C)cc(=O)n3CCC2,22.85
20,CC(Cn1cccn1)NC(=O)NCc1ccc(C(N)=O)cc1 (stereo unspecified),-98.8
21,CCOC(=O)[C@@H]1[C@@H](O)C(=O)N(C)C12CCN(C(=O)c1ccco1)CC2,-3.5
22,Cc1ccc(S(=O)(=O)N2CCC3(CC(C(=O)NCC(C)C)=NO3)C2)cc1 (stereo unspecified),-10.2
23,COCCO[C@H]1CCN(C(=O)c2ccno2)[C@H]1Cc1ccncc1,18.3

row,SMILES,INHIBITION [%]
1,O=C(Cc1ccc(F)cc1)N1CCn2c(Cn3cncn3)cnc2C1,57.9
2,Fc1cccc(C2CCCCN2Cc2nc(-c3cnccn3)no2)c1 (stereo unspecified),-12.6
3,COc1ccccc1CNC(Cc1cccs1)c1nc(C)cs1 (stereo unspecified),47.2
4,CCc1cc(=O)[nH]c(-c2ccc(NC(C)COC)nc2)n1 (stereo unspecified),-10.3
5,c1cncc(CN2CCCC3(COCCN(c4cncnc4)C3)C2)c1 (stereo unspecified),3.11
6,COc1ccc(C)cc1NC(=O)C1CSc2ncc(C)c(=O)n2C1 (stereo unspecified),5.36
7,O=C1NC2(CCN(C(=O)Cc3ccsc3)CC2)CC1c1ccccc1 (stereo unspecified),-4.88
8,COCCc1noc(CN2CCCC2c2c(C)nn(C)c2Cl)n1 (stereo unspecified),5.9
9,O=C1N(CCC2CCCCC2)CCCC1(O)CNCCc1ccccc1 (stereo unspecified),56.9
10,Cc1cc(C(=O)N[C@H](C)c2onc(C)c2C(=O)O)c(C)o1,-12.2
11,COCCNc1ccc(CC2CCCN(c3ncccn3)C2)nn1 (stereo unspecified),28.05
12,CN1CCC(CCc2ccnc(NC(=O)c3ccccn3)c2)CC1,67.45
13,COc1ccc(C)cc1CN(C)CCCNS(C)(=O)=O,23
14,CC(C)c1ccc(S(=O)(=O)NC2(CC(N)=O)CCC2)cc1,37.7
15,O=C(NC[C@H]1OC[C@@H](NC2CCC2)[C@@H]1O)Nc1ccccc1,41.9
16,CCCN(Cc1cnn(C)c1)S(=O)(=O)c1cccc(F)c1C#N,-43.6
17,c1ccc(N2CCC3(COCCN(Cc4cccs4)C3)C2)nc1 (stereo unspecified),-7.28
18,Cc1nc(C)n(CC2CCCN(c3ccnc(-c4ccccc4)n3)C2)n1 (stereo unspecified),26.6
19,Cn1ccc(CN2CCCC23CCN(Cc2cccc(F)c2)CC3)n1,56.6
20,CN1CC(=O)N(c2cccnc2)Cc2c(NC3CC3)ncnc21,41.6
21,CCCS(=O)(=O)N1CCC2(CCN(Cc3cccc(F)c3)C2=O)C1 (stereo unspecified),16.8
22,CC(C)c1ccc2c(c1)C1(CC(=O)Nc3[nH]ncc31)C(=O)N2C (stereo unspecified),17.7
23,CC(C)CN1CC(c2nc(-c3ccsc3)c[nH]2)CC1=O (stereo unspecified),53.3

row,SMILES,INHIBITION [%]
1,CN(CCc1ccccn1)C(=O)CCC1CCCN(S(C)(=O)=O)C1 (stereo unspecified),15.3
2,CC(c1ncc(-c2ccccc2)o1)N1CCN(C(=O)N(C)C)CC1 (stereo unspecified),48.2
3,CCNC(=O)N1CCC(NC(=O)NCCc2cc3ccccc3o2)C1 (stereo unspecified),-43.8
4,CC(C)(C)c1nc(C(C)(C)NC(=O)C2CC(=O)N(CC3CC3)C2)no1 (stereo unspecified),-17.6
5,Cc1nc(C2CCN(S(C)(=O)=O)CC2)nc(N2CCCC2)c1C,11.25
6,O=C(c1ccnc(-n2ccnc2)c1)N1CCCC(n2ccnc2)C1 (stereo unspecified),25.1
7,Cc1cnc(NCc2cnn(C)c2)nc1-c1cnn(C)c1,61.2
8,CN(C)C(=O)n1c(C(=O)NC(C)(C)CO)cc2c1c1ccccc1n2C,-24.9
9,CCC(c1ccc(F)cc1)S(=O)(=O)CCO (stereo unspecified),15.9
10,N#Cc1cccc(CN2CCn3cc(Cn4cccn4)nc3C2)c1,58.8
11,O=C(NCC1CCS(=O)(=O)C1)N(Cc1ccco1)C1CC1 (stereo unspecified),38.2
12,Cc1ccc(-c2cn(C3CCN(C(=O)[C@H]4CCCO4)CC3)nn2)cc1,23.3
13,CC(C)N(C)Cc1ncn2c1CN(S(=O)(=O)c1cccs1)CCC2,38.5
14,CCN(C)S(=O)(=O)N1CCCC(c2nc(-c3ccccc3)c[nH]2)C1 (stereo unspecified),89.1
15,COCC(=O)NCc1cc(=O)n2c(n1)CN(Cc1ccncc1)CCC2,22.2
16,O=C(NS(=O)(=O)c1ccc(F)cc1)C1CCOc2ccccc21 (stereo unspecified),48.5
17,CS(=O)(=O)N[C@@H]1COC[C@@H]2CN(Cc3ccco3)C[C@@H]21,18.4
18,CCCc1nc(C)cc(NCCc2nnc(N)s2)n1,-16.9
19,CC(C)(C)N1CCN(C(=O)Nc2cc(C(F)(F)F)c[nH]c2=O)CC1,33.3
20,CCNC(=O)N1CCC(NC(=O)NCCCc2cccc(F)c2)C1 (stereo unspecified),35
21,Cc1nc2cc(=O)[nH]n2c(C)c1CC(=O)NCCCc1ccccc1,-4.3
22,CCn1cc(-c2cc(C(F)(F)F)nc(NC3CCCC3)n2)c(C)n1,68.7
23,CCCn1ccnc1-c1nccn1CCC(N)=O,29.8

row,SMILES,INHIBITION [%]
1,O=C(Cc1cccs1)N1CC[C@H]2[C@H]1CCN2Cc1cccnc1,-25.8
2,O=C(NCC1(CO)CC1)c1nnn(-c2ccc(F)cc2)c1C1CC1,78.2
3,COc1ccccc1OCC(=O)NS(=O)(=O)c1ccc(Cl)s1,31.3
4,CCc1cccc(N2CCC(NC(=O)C3CCOCC3)CC2)c1,21.5
5,COc1ccc(CN2CCOC(CCc3ccnc(N)c3)C2)cc1 (stereo unspecified),87.1
6,CS(=O)(=O)NC[C@H]1Cn2c(-c3ccccc3)cnc2CO1,25.3
7,CS(=O)(=O)N1Cc2cnn(CC3CC3)c2C(COCC2CC2)C1 (stereo unspecified),53.4
8,Cn1nc(CN2CCCCC2)c2c1CN(Cc1ccoc1)C2,11.3
9,CCc1nnc2n1CCN(C(=O)c1csc(-c3cnn(C)c3)n1)C2,29.7
10,CC(Cn1ccnc1)NC(=O)NCCc1ccccn1 (stereo unspecified),46.5
11,CSc1cccc(CN(C)C(=O)Cn2ncc(N(C)C)cc2=O)c1,4.64
12,c1csc(-c2noc(CCCN3CCCC3Cn3cccn3)n2)c1 (stereo unspecified),39.8
13,c1ccc(-c2cc(CNCCN3CCCC3)c3nnnn3c2)cc1,-5.71
14,Cc1cc(C)nc(Nc2cc(C3CCCN(C)C3)nc(C)n2)n1 (stereo unspecified),46.1
15,COc1c(C)cnc(CN(C)C2CCCCC2)c1C,72
16,OCCn1nccc1C1CCN(Cc2nc(C3CC3)no2)CC1,33.7
17,COCc1nc(N(C)C)ncc1C(=O)Nc1cc(C)cc(C)c1,35
18,Cc1ncnc(NC(CC(C)(C)C)c2cccnc2)c1C (stereo unspecified),40.3
19,CCN(CC1CCCO1)S(=O)(=O)N1CCCCCC1 (stereo unspecified),-9.21
20,Cc1nc(CN2CCO[C@@H]3CN(C(=O)CN(C)C)CC[C@@H]3C2)cs1,-9.18
21,Cn1nnnc1SCC1COc2ccccc2O1 (stereo unspecified),35.2
22,Cc1cc(C[C@@H]2COC[C@H]2NCc2ccccc2C(F)(F)F)on1,50
23,O=C(O)c1cc(C2CC2)nc2c(Cl)cnn12,29.2

row,SMILES,INHIBITION [%]
1,Cn1cnnc1SCc1cc2c(cc1Br)OCO2,49
2,CC(C)(O)CN1CCN(C(=O)c2cccc(CC#N)c2)CC1,-9.76
3,CC(C)N(C)S(=O)(=O)N(C)Cc1ccc2c(c1)OCCO2,-10.1
4,CCS(=O)(=O)N1CCc2ccc(NC(=O)Nc3cccc(F)c3)cc21,91.4
5,CCS(=O)(=O)N1C[C@@H](c2nnc(C)o2)C[C@H]2OCC[C@H]21,18.7
6,c1cc(CN2CCCN(c3ccc4cc[nH]c4n3)CC2)ccn1,54.4
7,COc1ccc(-c2nnc(CN3CCCC3Cn3cncn3)o2)cc1 (stereo unspecified),45.1
8,CS(=O)(=O)c1cc(S(N)(=O)=O)ccc1NCC1CCCO1 (stereo unspecified),30
9,CCc1c(C)nn2c(O)cc(C3CCN(C(=O)c4ccn(C)n4)C3)nc12 (stereo unspecified),3.623
10,CN1CCCC(c2nccnc2-c2cccc(Cl)c2)C1 (stereo unspecified),11.575
11,Cc1cc(C)n(-c2cncc(N3CCN(C(=O)CN(C)C)CC3)n2)n1,52.6
12,CCN(CC1CCOC1)C(=O)c1ccc(-c2ccsc2)nc1C (stereo unspecified),19.7
13,N#CCCN(Cc1ccccn1)Cn1cc(Cl)cn1,46.4
14,c1nc2n(c1CN1CCCCC1)CCN(C1CCOC1)CC2 (stereo unspecified),-33.9
15,COc1ncc(CN2C[C@@H]3C[C@@H](O)CN3C[C@@H]2Cc2ccccc2)cn1,33.8
16,COc1c(C)cnc(CN2CCCC2Cn2nc(C)nc2C)c1C (stereo unspecified),27.6
17,COC(=O)c1cccc(S(=O)(=O)NC(=O)COC2CCCC2)c1,15.5
18,CC(C1CCN(Cc2ccc(N(C)C)nc2)CC1)N1CCOCC1 (stereo unspecified),36.2
19,Fc1cccc(-n2ccc(CN3CCCC3Cn3cncn3)n2)c1 (stereo unspecified),-19.4
